SMILES strings stand for the structures. Inconclusive results are not listed. A number with no mark means an inactive call. Activity calls are given as the source filed them. Unless noted, the call rests on the fitted dose curve; in most records, active means well fitted curve in the direction sought with a large enough effect in the repeat runs; inconclusive means weak or mixed curves; inactive means no such curve, though single readings can be large; an effect the other way counts as inactive or inconclusive.

The results in this text go back to PubChem BioAssay (Tox21).

Assay [1] is described as follows: qHTS assay to identify small molecule agonists of the peroxisome proliferator-activated receptor delta (PPARd) signaling pathway - cell viability counter screen (AID 743211). Further: nearly all actives have a fitted effect of over 55% in size. Further: potency means the concentration at half of the fitted maximal effect. In a few lines: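 Counter screen for cytotoxicity run in parallel with the PPARd reporter screen. Beta-lactamase reporter HEK293H cells exposed to compounds 17 h; ATP-based CellTiter-Glo luminescence quantified viability.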
In general terms: qHTS replaces the single test concentration by a dilution series.

Assay [2] has as its target Peroxisome proliferator-activated receptor delta (Homo sapiens) (UniProt Q03181). In words: qHTS assay to identify small molecule agonists of the peroxisome proliferator-activated receptor delta (PPARd) signaling pathway (AID 743212; calls by dose curve; further: on the % scale 0 is the no-effect control and ±100 the full control effect). In a few lines: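 GeneBLAzer PPARd UAS-bla HEK293H cells (beta-lactamase reporter under UAS control), plated and rested 5 h at 37 C, then exposed to compounds in DMSO at 37 C; LiveBLAzer B/G FRET substrate added, 2 h room temperature, fluorescence read.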

Assay [3] is described as follows: qHTS assay to identify small molecule antagonists of the peroxisome proliferator-activated receptor delta (PPARd) signaling pathway - cell viability counter screen (AID 743213). Further: nearly all actives have a fitted effect of over 50% in size. Further: potency means the concentration at half of the fitted maximal effect. In a few lines: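 CellTiter-Glo was added to PPARd-bla HEK293H wells following 17 h compound treatment in the presence of 300 nM L165041. Luminescence was recorded after 30 min at room temperature.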

Assay [4] concerns the target Peroxisome proliferator-activated receptor delta (Homo sapiens) (UniProt Q03181). Nature of the assay: qHTS assay to identify small molecule antagonists of the peroxisome proliferator-activated receptor delta (PPARd) signaling pathway (AID 743215; active means well fitted inhibition curve with a large enough effect in the signal ratio in the repeat runs, not every such curve was filed as active; the % refers to the signal ratio;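 further: cells stimulated with agonist L165041 at 300 nM final during compound exposure; series mostly up to about 62 µM; on the % scale 0 is the no-effect control and ±100 the full control effect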). In a few lines:
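Antagonist-mode beta-lactamase reporter screen: HEK293H cells with UAS-bla under PPARd control, stimulated by 300 nM L165041 (final) alongside test compound for 17 h at 37 C, then FRET fluorescence after 2 h substrate incubation.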

Assay [5] can be described thus: qHTS assay to identify small molecule agonists of the farnesoid-X-receptor (FXR) signaling pathway - cell viability counter screen (AID 743218). Further: nearly all actives have a fitted effect of over 45% in size. Further: potency means the concentration at half of the fitted maximal effect. The procedure, abridged: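 In GeneBLAzer FXR-UAS-bla HEK 293T cells, compounds act for 16 h at 37 C. Cell viability is then scored in the reporter wells by CellTiter-Glo, 30 min at RT, luminescence.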
In assay [6] the target is Vitamin D3 receptor (Homo sapiens) (UniProt P11473). Nature of the assay: qHTS assay to identify small molecule antagonists of the vitamin D receptor (VDR) signaling pathway (AID 743223; active means well fitted inhibition curve with a large enough effect in the signal ratio in the repeat runs, not every such curve was filed as active; the % refers to the signal ratio; further: on the % scale 0 is the no-effect control and ±100 the full control effect). The procedure, abridged: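 Cells carrying a VDR-driven beta-lactamase reporter (VDR-bla) were co-treated with compound and 3 nM final 1alpha,25-dihydroxyvitamin D3 for 16 h at 37C; reporter activity was measured as FRET substrate fluorescence after 2 h at room temperature.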
Chain of Vitamin D3 receptor (Homo sapiens) (P11473 whole entry, looked up): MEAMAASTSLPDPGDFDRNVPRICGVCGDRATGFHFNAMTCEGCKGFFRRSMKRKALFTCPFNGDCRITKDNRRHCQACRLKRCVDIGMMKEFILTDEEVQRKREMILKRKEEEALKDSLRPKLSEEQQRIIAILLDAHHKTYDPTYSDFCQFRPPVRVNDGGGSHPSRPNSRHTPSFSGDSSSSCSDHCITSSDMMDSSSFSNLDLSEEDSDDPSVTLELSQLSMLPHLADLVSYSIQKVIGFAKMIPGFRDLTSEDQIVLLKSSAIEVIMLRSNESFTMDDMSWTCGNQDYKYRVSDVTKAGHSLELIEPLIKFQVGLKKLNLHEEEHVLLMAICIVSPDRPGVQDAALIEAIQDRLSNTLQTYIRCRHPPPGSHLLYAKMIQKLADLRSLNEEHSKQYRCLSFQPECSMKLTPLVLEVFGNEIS

Assay [7] is described as follows: qHTS assay to identify small molecule agonists of the vitamin D receptor (VDR) signaling pathway - cell viability counter screen (AID 743224). Further: nearly all actives have a fitted effect of over 50% in size. Further: potency means the concentration at half of the fitted maximal effect. The procedure, abridged: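 VDR-bla cell line, quantitative HTS format; 16 h compound incubation (37C, 5% CO2); ATP-based CellTiter-Glo luminescence measured in the reporter assay wells.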
The nature of assay [8]: qHTS assay to identify small molecule antagonists of the retinoid-related orphan receptor gamma (ROR-gamma) signaling pathway - cell viability counter screen (AID 1159520). Further: nearly all actives have a fitted effect of over 50% in size. Further: potency means the concentration at half of the fitted maximal effect. The procedure, abridged: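 Tet-on ROR gamma CHO cells (1,000/well) were plated 4 hr, given compounds in DMSO for 2 hr at 37 C, then induced with 1 uM final doxycycline for 16 hr. Viability was read as ATP by CellTiter-Glo luminescence after 30 min.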

For assay [9], the target named is Nuclear receptor ROR-gamma (Homo sapiens) (UniProt P51449). Nature of the assay: qHTS assay to identify small molecule antagonists of the retinoid-related orphan receptor gamma (ROR-gamma) signaling pathway (AID 1159521; further: nearly all actives have a fitted effect of over 50% in size; further: potency means the concentration at half of the fitted maximal effect). In a few lines:
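Cells were plated, rested 4 h at 37 C, exposed to compounds for 2 h, then given 1 uM final doxycycline hyclate to induce RORγ expression. After 16 h, ONE-Glo luminescence from the ROR response element reporter was measured.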

Assay [10] in a line: qHTS assay to identify small molecule agonists of the RXR signaling pathway - cell viability counter screen (AID 1159529). Further: nearly all actives have a fitted effect of over 50% in size. Further: potency means the concentration at half of the fitted maximal effect. The procedure, abridged: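 Steps: seed RXR-alpha-UAS-bla HEK 293T cells in assay medium containing 2% charcoal-stripped FBS; incubate 5 hr; add compounds in DMSO; incubate 16 hr at 37 C; after the bla read, add CellTiter-Glo and read luminescence at 30 min.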

Assay [11] can be described thus: qHTS assay to identify small molecule antagonists of the retinoid acid receptor (RAR) signaling pathway - cell viability counter screen (AID 1159551). Further: nearly all actives have a fitted effect of over 35% in size. Further: potency means the concentration at half of the fitted maximal effect. The procedure, abridged: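 Following overnight attachment, C3RL4 reporter cells received DMSO-dissolved compounds and then retinol (1 uM final). Six hours later at 37 C, ATP content was measured by CellTiter-Glo luminescence.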

The nature of assay [12]: qHTS assay to identify small molecule antagonists of the retinoic acid receptor (RAR) signaling pathway (AID 1159552; further: nearly all actives have a fitted effect of over 50% in size; further: potency means the concentration at half of the fitted maximal effect). In a few lines: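 Retinol at 1 uM final stimulated RARE-luciferase expression in C3RL4 cells exposed to test compounds for 6 hr at 37 C. Reduced luminescence, read 30 min after detection reagent, indicated pathway antagonism.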
Assay [13] can be described thus: qHTS assay to identify small molecule antagonists of the farnesoid-X-receptor (FXR) signaling pathway - cell viability counter screen (AID 743221; active means well fitted cell-killing curve with a large enough effect in the repeat runs, not every such curve was filed as active). The procedure, abridged: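 Multiplexed counter screen: viability of FXR-bla HEK 293T cells under agonist stimulation by chenodeoxycholic acid (50 uM, final) and test compound for 16 h at 37 C, measured by CellTiter-Glo luminescence in the reporter wells.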

The target in assay [14] is Vitamin D3 receptor (Homo sapiens) (UniProt P11473). In words: qHTS assay to identify small molecule agonists of the vitamin D receptor (VDR) signaling pathway (AID 743222; calls by dose curve; further: on the % scale 0 is the no-effect control and ±100 the full control effect). The procedure, abridged: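 Agonist activity measured in VDR-bla reporter cells. Exposure 16 h, 37C, 5% CO2; detection by B/G FRET substrate, 2 h RT.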
Assay [15] is described as follows: qHTS assay to identify small molecule antagonists of the vitamin D receptor (VDR) signaling pathway - cell viability counter screen (AID 743225). Further: nearly all actives have a fitted effect of over 50% in size. Further: potency means the concentration at half of the fitted maximal effect. In a few lines: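 HEK293T VDR-bla; cpd + 1a,25-(OH)2D3 3 nM final, 16 h 37C/5% CO2; B/G FRET substrate 2 h RT; then CellTiter-Glo 30 min RT, luminescence.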
Assay [16] is described as follows: qHTS assay to identify small molecule agonists of the AP-1 signaling pathway - cell viability counter screen (AID 1159525; calls by dose curve; further: nearly all actives have a fitted effect of over 55% in size; further: potency means the concentration at half of the fitted maximal effect). The procedure, abridged: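 ME-180 AP-1-bla, 2500 cells/well, Opti-MEM + 0.5% dialyzed FBS; overnight 37 °C; cpd 15-pt titration, 5 h 37 °C; CellTiter-Glo 30 min RT; luminescence read; normalised to TOAB and DMSO controls.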
The target in assay [17] is Bile acid receptor (Homo sapiens) (UniProt Q96RI1). In words: qHTS assay to identify small molecule agonists of the farnesoid-X-receptor (FXR) signaling pathway (AID 743220; active means well fitted activation curve with a large enough effect in the signal ratio in the repeat runs, not every such curve was filed as active; the % refers to the signal ratio; further: on the % scale 0 is the no-effect control and ±100 the full control effect). In a few lines:
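Beta-lactamase reporter under UAS control in GeneBLAzer FXR HEK 293T cells (5000/well) measured with LiveBLAzer FRET substrate after 2 h at room temperature. Compound exposure lasted 16 h at 37C.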

Assay [18] in a line: qHTS assay to identify small molecule agonists of the AP-1 signaling pathway (AID 1159526; calls by dose curve; further: on the % scale 0 is the no-effect control and ±100 the full control effect).
The target of assay [19] is Retinoic acid receptor RXR-alpha (Homo sapiens) (UniProt P19793). Nature of the assay: qHTS assay to identify small molecule agonists of the RXR signaling pathway (AID 1159527; calls by dose curve; further: on the % scale 0 is the no-effect control and ±100 the full control effect; nearly all actives have a fitted effect of over 35% in size). The procedure, abridged: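 Cells plated at 2,000/well, rested 5 hr at 37 C, pin-dosed with DMSO compound solutions, incubated 16 hr, then loaded with B/G FRET substrate for 2 hr at RT before dual-emission fluorescence reading.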
Chain of Retinoic acid receptor RXR-alpha (Homo sapiens) (P19793 whole entry, looked up): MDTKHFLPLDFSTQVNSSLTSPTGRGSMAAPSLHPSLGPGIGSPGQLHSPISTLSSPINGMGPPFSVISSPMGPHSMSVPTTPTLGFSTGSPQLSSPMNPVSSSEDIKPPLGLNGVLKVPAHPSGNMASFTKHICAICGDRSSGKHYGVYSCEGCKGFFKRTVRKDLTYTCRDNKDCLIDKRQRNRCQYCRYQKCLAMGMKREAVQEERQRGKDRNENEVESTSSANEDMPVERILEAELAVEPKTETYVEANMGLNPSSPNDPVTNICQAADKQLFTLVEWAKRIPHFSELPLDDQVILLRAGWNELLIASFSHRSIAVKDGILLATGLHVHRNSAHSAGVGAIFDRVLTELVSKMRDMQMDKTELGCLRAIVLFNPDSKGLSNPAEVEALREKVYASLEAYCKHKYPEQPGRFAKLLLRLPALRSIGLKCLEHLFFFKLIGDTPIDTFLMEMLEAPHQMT

Chain of Peroxisome proliferator-activated receptor delta (Homo sapiens) (Q03181 whole entry, looked up): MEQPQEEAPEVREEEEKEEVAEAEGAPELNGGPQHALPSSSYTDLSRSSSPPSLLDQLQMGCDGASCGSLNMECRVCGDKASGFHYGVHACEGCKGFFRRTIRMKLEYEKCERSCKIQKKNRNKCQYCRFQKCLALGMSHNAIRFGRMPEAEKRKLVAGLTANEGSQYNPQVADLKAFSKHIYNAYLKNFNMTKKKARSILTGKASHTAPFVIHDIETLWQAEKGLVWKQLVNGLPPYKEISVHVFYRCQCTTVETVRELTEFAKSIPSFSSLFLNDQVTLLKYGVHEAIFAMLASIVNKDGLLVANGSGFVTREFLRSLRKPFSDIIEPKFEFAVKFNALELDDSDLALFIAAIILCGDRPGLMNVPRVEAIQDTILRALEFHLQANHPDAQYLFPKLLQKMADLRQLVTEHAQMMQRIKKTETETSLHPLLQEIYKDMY
Chain of Bile acid receptor (Homo sapiens) (Q96RI1 whole entry, looked up): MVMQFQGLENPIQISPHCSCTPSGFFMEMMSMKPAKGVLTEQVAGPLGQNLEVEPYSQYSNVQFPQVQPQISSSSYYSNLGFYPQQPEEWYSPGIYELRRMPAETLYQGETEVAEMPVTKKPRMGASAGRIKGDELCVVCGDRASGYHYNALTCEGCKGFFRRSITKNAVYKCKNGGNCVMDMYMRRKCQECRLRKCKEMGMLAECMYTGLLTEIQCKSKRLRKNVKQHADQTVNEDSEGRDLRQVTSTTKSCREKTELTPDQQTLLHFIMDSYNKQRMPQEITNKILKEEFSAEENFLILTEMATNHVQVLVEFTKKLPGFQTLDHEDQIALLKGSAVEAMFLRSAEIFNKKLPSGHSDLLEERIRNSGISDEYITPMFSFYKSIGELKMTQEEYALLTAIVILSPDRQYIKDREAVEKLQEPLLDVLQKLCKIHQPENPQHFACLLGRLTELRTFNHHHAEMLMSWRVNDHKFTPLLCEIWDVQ

Consider `CCCCCCCCCC[N+](C)(CCCCCCCCCC)CCC[Si](OC)(OC)OC`, for which the Potency is 9.77 µM (active) in assay [1]; 9.77 µM (active) in assay [3]; 8.71 µM (active) in assay [5]; 6.92 µM (active) in [7]; 24.3 µM (active) in assay [8]; 21.7 µM (active) in assay [9]. For the same compound, the Potency is 21.9 µM (active) in assay [10], 30.6 µM (active) in [11] and 61.1 µM (active) in assay [12]. Further, the compound was called inactive in [2]. Also, the Potency entry in assay [4] and in assay [6] was “inactive” in each case.

As to `O=C(CCN1CCC(c2ccccc2)C1)c1ccc2c(c1)OCCO2` (centres undefined), the Potency entry in [1], in assay [3], in assay [5], in assay [13], in assay [15] and in [16] was “inactive” each time. In addition, the Potency entry in [11] is “inactive”. Besides, the compound was classed as inactive in assay [14]. The figures for the Potency in assay [8] and in [9] were 26.6 µM (active) and 33.5 µM (active), respectively.

As for `O=C1C=CC(=O)N1c1cccc(N2C(=O)C=CC2=O)c1`, the Potency in assay [8] was 12.2 µM (active); in [9], 3.86 µM (active); in assay [16] it was 13.8 µM (active); in [10], 11 µM (active); in [11], 21.7 µM (active); in [12] it was 10.9 µM (active).

`C[C@H]1O[C@@H](O[C@H]2CC[C@@]3(C)[C@H](CC[C@@H]4[C@@H]3C[C@@H](O)[C@]3(C)[C@@H](C5=CC(=O)OC5)CC[C@]43O)C2)C[C@H](O)[C@@H]1O[C@H]1C[C@H](O)[C@H](O[C@H]2C[C@H](O)[C@H](O[C@@H]3O[C@H](CO)[C@@H](O)[C@H](O)[C@H]3O)[C@@H](C)O2)[C@@H](C)O1`: the results for the Potency in assay [1], in assay [7] and in assay [15] were 0.298 µM (active), 0.298 µM (active) and 0.338 µM (active), respectively. For the same compound, in assay [17], the compound was called inactive. Further, the Potency entry in [8], in assay [9], in assay [18], in assay [11] and in [12] was “inactive” throughout.

`CCCCNc1ccc(NCCCC)c2c1C(=O)c1ccccc1C2=O`: the activity, negative = cytotoxicity in assay [8] is -0.683% [at 19 µM]. In assay [9], the activity change, negative = inhibition is -8.88% [at 19 µM]. Further, the viability change, negative = cytotoxic in assay [16] is -8.5% [at 15.8 µM]. Also, in assay [19], the activation is 10.8% [at 15.8 µM]. Moreover, the activity change, negative = cytotoxicity is 10.1% [at 15.8 µM] in assay [10] and 0.361% [at 19 µM] in assay [11]. Further, the activity, negative = inhibition in assay [12] is -19% [at 19 µM].

As to `CN1CC[C@H](c2c(O)cc(O)c3c(=O)cc(-c4ccccc4Cl)oc23)[C@H](O)C1`, the Potency result in assay [1], in assay [3], in assay [5], in assay [13], in [15] and in assay [16] was “inactive” throughout. The Potency result in assay [10] was “inactive”. The results for the Potency in [8], in assay [9] and in [12] were 0.237 µM (active), 0.298 µM (active) and 0.0668 µM (active), respectively.

As for `Nc1ccc2c(S(=O)(=O)O)cccc2c1S(=O)(=O)O`, the Potency result in [8], in [9], in assay [16], in [19], in assay [10] and in [11] was “inactive” throughout. For the same compound, the Potency entry in assay [12] was “inactive”.

For `NC(=O)C1CO1` (centres undefined), the Potency entry in assay [8], in assay [9], in assay [16], in assay [19], in assay [11] and in assay [12] was “inactive” throughout.

Take `SC1CCCCC1`: the Potency result in [1], in [3], in [4], in assay [5], in [6] and in assay [7] was “inactive” each time. The Potency entry in assay [15], in assay [8], in assay [16], in assay [18], in assay [19] and in assay [10] was “inactive” in each case. The Potency result in [11] is “inactive”. Also, the result in [2], in assay [17] and in [14] was inactive.

`O=[N+]([O-])c1ccc(CO)cc1`: the Potency result in [8], in assay [16], in [18], in assay [19], in [10] and in [11] was “inactive” throughout. Moreover, the Potency entry in assay [12] is “inactive”.

For the compound `CCC1(C)C(=O)N(Cl)C(=O)N1Cl` (centres undefined), the Potency entry in [8], in assay [16], in assay [18], in assay [19], in [10] and in assay [11] was “inactive” in each case. Also, the Potency entry in [12] is “inactive”.

Take `CO[Si](OC)(c1ccccc1)c1ccccc1`: the Potency entry in assay [8] and in assay [11] was “inactive” in each case. In addition, in assay [9], the Potency is 61.1 µM (active).

As for `CCCC(C)C=O` (centres undefined), the Potency entry in [8], in [16], in assay [18], in [19], in assay [10] and in [11] was “inactive” in each case.

Turning to `CCCCCCCCc1ccc(Nc2ccc(CCCCCCCC)cc2)cc1`, the Potency entry in [8], in [16], in [18], in [19], in [10] and in assay [11] was “inactive” throughout. In addition, the Potency result in assay [12] was “inactive”.

Take `C=C(C)C1CCC(C)CC1O` (centres undefined): the Potency result in assay [8], in [16], in assay [18], in [19] and in [11] was “inactive” each time.

`CCC(O)CO` (centres undefined): the Potency entry in assay [8], in [16], in assay [18], in assay [19], in assay [10] and in [11] was “inactive” each time.
